CYP2C19 inhib: inhibitors of human CYP2C19. P33261. CYP2C19 Supersomes, luciferin-H EGE luminescence, 30 min. inhibition, % at 5 µM. 96,000 tested, 21% active. AID 778;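 active = CYP2C19 inhibition above a set limit at 5 µM in the primary screen, cut at about 50% in these data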;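 also: plate controls were negative control wells for no effect and 2.5 mM tranylcypromine positive control for full effect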
Target sequence (P33261 whole entry, looked up): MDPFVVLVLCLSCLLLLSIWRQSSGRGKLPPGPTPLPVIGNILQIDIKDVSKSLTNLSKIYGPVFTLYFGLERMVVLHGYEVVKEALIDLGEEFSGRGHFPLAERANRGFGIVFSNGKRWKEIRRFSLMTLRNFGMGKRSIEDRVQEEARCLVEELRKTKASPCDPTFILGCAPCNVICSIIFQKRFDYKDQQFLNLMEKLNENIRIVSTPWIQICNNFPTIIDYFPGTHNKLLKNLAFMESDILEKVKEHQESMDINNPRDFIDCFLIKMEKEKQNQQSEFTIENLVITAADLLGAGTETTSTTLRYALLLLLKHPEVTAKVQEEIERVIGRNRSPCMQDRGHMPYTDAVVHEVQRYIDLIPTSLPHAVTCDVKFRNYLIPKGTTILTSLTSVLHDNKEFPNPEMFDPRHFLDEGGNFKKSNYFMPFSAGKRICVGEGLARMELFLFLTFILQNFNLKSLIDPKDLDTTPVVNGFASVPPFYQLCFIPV
CYP2C9 inhib: blocks human cytochrome P450 2C9 | P11712 | CYP2C9 Supersomes, luciferin-H conversion, luminescence | inhibition, % at 5 µM | 96,000 tested, 20% active | AID 777;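 active = blocking of liver enzyme CYP2C9 beyond about 50% at 5 µM, limit read from the data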
CYP2C19 act: cytochrome P450 2C19 (human) activation | 96,000 tested, under 10 active | recombinant CYP2C19, luciferin-H EGE luminescence; hits give high values; 0 = fully inhibited enzyme, 1 = untreated enzyme | P33261 | activation factor at 5 µM | AID 1025;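 active = activation factor of at least 2 at 5 µM in the primary screen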;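 also: 0 = wells with 2.5 mM tranylcypromine and 1 = vehicle-only wells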
CYP2C9 act: increases human cytochrome P450 2C9 activity. P11712. recombinant CYP2C9, luciferin-H conversion, luminescence; hits give high values; factor 1 = untreated enzyme, 0 = blocked. 96,000 tested, 1.4% active. activation factor at 5 µM;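 active = activation factor of 2 or more for CYP2C9 at a 5 µM dose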;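 also: 0 = sulfaphenazole-blocked wells and 1 = vehicle-only wells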
* = called active by the depositor. In the library only some 31% were active in any assay of this set; here they are far more common.

SMILES	CYP2C19 inhib	CYP2C9 inhib	CYP2C19 act	CYP2C9 act
CC(C)NC(=O)CN(C(=O)CCC(=O)Nc1ccccn1)c1ccc(F)c(Cl)c1	66*	31	0.3	0.7
O=C(Nc1ccc(Cc2ccncc2)cc1)C1CCC(N2C(=O)C3C4C=CC(C5CC45)C3C2=O)CC1 (stereo not given)	40	74*	0.6	0.3
Nc1nonc1C(=O)OCC(=O)N1CCOCC1	-3	2	1	1
CN(C)S(=O)(=O)N(CC(=O)Nc1ccccc1C(F)(F)F)c1ccccc1	88*	33	0.1	0.7
C=C(C)CSc1nc(N)c2c(C)c(C)sc2n1	56*	37	0.4	0.6
O=C(CSc1nnc(CNC(=O)c2cccs2)o1)NC1CCCCC1	-16	-23	1.2	1.2
CN1CCN(C2=C(Cl)C(=O)N(C3CCCCC3)C2=O)CC1	94*	2	0.1	1
CCC(=O)N1CCN(c2ccccc2NC(=O)COc2cc(C)ccc2C(C)C)CC1	93*	96*	0.1	0
Cc1ccc(C(=O)Nc2ccc(Cc3ccncc3)cc2)cc1[N+](=O)[O-]	91*	90*	0.1	0.1
CC1(C)CC(=O)c2sc(NC(=O)CN3CCCCC3)nc2C1	-2	5	1	1
Cc1cc(N2C3CCC2CC(O)(c2ccc(F)cc2)C3)nc(-c2ccccc2)n1 (stereo not given)	94*	100*	0.1	0
O=C(CSc1nnc(Cn2nnc3ccccc32)o1)N(Cc1ccc(Cl)cc1)c1ccccc1	12	42	0.9	0.6
Cc1ccc2cc(CN(Cc3ccc4c(c3)OCO4)Cc3nnnn3Cc3ccco3)c(=O)[nH]c2c1C	86*	80*	0.1	0.2
c1ccc(SCc2nc(-c3cccnc3)no2)cc1	93*	59*	0.1	0.4
CC(=O)c1c(C)[nH]c(C(=O)N2CCc3ccccc32)c1C	69*	69*	0.3	0.3
CN(C)c1oc(COc2ccccc2F)nc1C#N	92*	42	0.1	0.6
c1ccc(-c2ccc(-c3cn4c(n3)CCC4)cc2)cc1	10	-4	0.9	1
CCC(Oc1ccc2c(c1)C(=O)CC(C)(C)O2)C(=O)NCCN1CCCCCC1 (stereo not given)	22	23	0.8	0.8
CC(CCc1ccccc1)NS(=O)(=O)c1ccccc1 (stereo not given)	55*	75*	0.5	0.3
CCOc1ccccc1NC(=O)NS(=O)(=O)c1ccc(C)cc1	20	91*	0.8	0.1
COCc1cc(C)nc(N2CCNCC2)c1C#N	-9	-15	1.1	1.1
O=C(NC1CCCCC1)C(c1ccc(O)cc1)N(CC1CCCO1)C(=O)C1COc2ccccc2O1 (stereo not given)	70*	69*	0.3	0.3
CCOc1ccc(/C=N/n2cnnc2)cc1	82*	43	0.2	0.6
Cc1cccc(OCC(=O)N(C)CCc2ccccn2)c1	68*	13	0.3	0.9
O=C(CSc1ccc2c(c1)OCCO2)NC(=O)NC1CCCC1	94*	72*	0.1	0.3
SMILES	CYP2C19 inhib	CYP2C9 inhib	CYP2C19 act	CYP2C9 act
N#CC1=C(N)N(c2ccccc2)C(c2ccco2)C1(C#N)C#N (stereo not given)	31	54*	0.7	0.5
CCOC(=O)CSc1nnc(-c2ccccc2)c(=O)[nH]1	-12	-8	1.1	1.1
COc1ccc(C(NC(=O)c2ccco2)c2ccc(OC)c(OC)c2)cc1OC	72*	61*	0.3	0.4
CCS(=O)(=O)c1ccc(S(=O)(=O)CC)s1	-6	-3	1.1	1
COc1cc(C)nc(NS(=O)(=O)c2ccc(C)cc2)n1	17	10	0.8	0.9
CC(=O)c1cccc(NC(=O)CN2C(=O)C3C4C=CC(C4)C3C2=O)c1 (stereo not given)	95*	72*	0	0.3
O=C(c1ccc(Cl)c(Cl)c1)c1cnc(Nc2ccccc2)s1	6	7	0.9	0.9
CC1=CC(C)(C)N(S(=O)(=O)c2ccc(C)cc2)c2ccc(C)cc21	38	40	0.6	0.6
Cn1c(=O)oc2cc(S(=O)(=O)N3CCOCC3)ccc21	-28	-32	1.3	1.3
CCCN1C2=NCCN2c2cc(C)c(C)cc21	-6	3	1.1	1
COC(=O)c1c(N)c2ccccc2[nH]c1=O	-6	-20	1.1	1.2
O=C(Cc1ccccc1F)Nc1nc(-c2cccs2)cs1	94*	99*	0.1	0
c1ccc(-n2c(Cc3cn4ccsc4n3)nnc2N2CCOCC2)cc1	-8	-13	1.1	1.1
CC(C)COC(=O)c1cc(=O)[nH]c2ccccc12	-2	-23	1	1.2
O=C(NCCN1CCN(c2ccccc2)CC1)c1cccc(Br)c1	53*	45	0.5	0.6
Nc1nnc(CC(=O)N/N=C/c2cccc(OCCOc3ccccc3)c2)s1	-8	0	1.1	1
CC(C(=O)Nc1ccccc1-c1ccccc1)N1CCCCC1 (stereo not given)	22	4	0.8	1
CNCc1cc2ccc(C)cc2[nH]c1=O	-4	8	1	0.9
CCC1CCCCN1C(=O)Cn1c(=O)n(CCC(=O)NCc2ccco2)c(=O)c2sccc21 (stereo not given)	5	45	1	0.5
COc1cc([C@H]2[C@@H]3CCCC[C@]3(O)CCN2Cc2ccccc2F)ccc1O	83*	37	0.2	0.6
COc1ccc2nc(NC(=O)CN3CCOCC3)sc2c1	-3	26	1	0.7
CCNC(=S)NNC(=O)c1cccc(Br)c1	18	1	0.8	1
CC(=O)C(C)Oc1cc(C)cc2oc(=O)c(C)c(C)c12 (stereo not given)	28	57*	0.7	0.4
COc1ccc(OC)c(NC(=O)Cn2c(=O)n(CC(=O)NCc3ccco3)c(=O)c3ccccc32)c1	-3	39	1	0.6
NC(=O)c1oc2ccc(Cl)cc2c1NC(=O)CN1CCOCC1	52*	16	0.5	0.8
SMILES	CYP2C19 inhib	CYP2C9 inhib	CYP2C19 act	CYP2C9 act
CC(=O)Nc1cc(-c2nn(C)c(=O)c3ccccc23)ccc1N1CCOCC1	28	50	0.7	0.5
O=C(c1ccc(CS(=O)(=O)c2c(Cl)cccc2Cl)o1)N1CCCC1	20	-57	0.8	1.6
CCc1nnc(NC(=O)c2ccc(Cl)c(S(=O)(=O)N3CCc4ccccc43)c2)s1	75*	81*	0.3	0.2
O=C(Nc1nc(COc2ccccc2)cs1)C12CC3CC(CC(C3)C1)C2	56*	96*	0.4	0
Cc1cc(C(=O)CSc2nnc(-c3cccnc3)n2-c2ccccc2)c(C)n1CC1CCCO1 (stereo not given)	21	15	0.8	0.8
CCOc1cccc(-c2nn3c(-c4cc(C)[nH]n4)nnc3s2)c1	10	17	0.9	0.8
Nc1ccc(C(=O)OCc2nc3ccccc3[nH]2)cc1	81*	9	0.2	0.9
COC(=O)CC(NC(=O)c1ccc(C)cc1)c1ccc2c(c1)OCO2 (stereo not given)	78*	68*	0.2	0.3
CSc1nsc(SCC(=O)N2CCN(c3ccccc3)CC2)n1	73*	76*	0.3	0.2
CCNC(=O)NC(=O)COC(=O)CNC(=O)COc1ccccc1	-5	-14	1.1	1.1
